Source: PubChem BioAssay
NOMO-1 viab: STK33 inhibitor candidate reducing NOMO-1 cell viability; 7.5% of 37,000 active; NOMO-1 AML viability, CellTiter-Glo luminescence, 72 h; AID 2330; inhibition, % (test concentration not listed); in the data active = inhibition above about 80%; inconclusive = no clear call, values can overlap the other calls
Hedgehog inh: blocks Sonic Hedgehog signaling | Shh-LIGHT2 Gli-luciferase reporter, 30 h | inhibition, % (no concentration beside the values) | 2.1% of 22,000 active | AID 2313;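 active = mean inhibition across valid replicates above about 65%, limit read from the data; inconclusive = mean under the limit, yet half or more replicates past it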;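 also: pathway switched on by Shh-conditioned medium diluted 1 in 25 in low serum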
PD-1 reverse act: reversal of PD-1 mediated T-cell inhibition; primary human CD4 T cells, PD-L1 beads, CellTiter-Glo 96 h; activation, % (concentration not given with the values); 29,000 tested, under 10 active; AID 2316; call rule not given here;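 also: 0% = median vehicle wells and 100% = positive control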
* = called active by the depositor; ? = inconclusive; . = no result given. Shown are actives, neighbours in structure and some others; about 7.7% of the full set was active somewhere.

SMILES | NOMO-1 viab | Hedgehog inh | PD-1 reverse act
Cc1c(Cl)cccc1N(CC(=O)Nc1ccc(I)cc1)S(C)(=O)=O | 20 | . | 1
NNC(=O)c1cc2c(s1)-c1ccccc1CC2 | 42 | -64 | -22
C=C1C(=O)O[C@H]2[C@H]1[C@@H](OC(=O)C(C)(O)C(C)Cl)C(OC(C)=O)/C(C(=O)OC)=C\CC[C@@]1(C)O[C@H]21 (some centres not stated) | 119* | 73* | -10
COc1ccc2c(c1)OCC(Cc1ccc(OC)c(OC)c1)C2=O (configuration not stated) | -3 | 3 | .
COc1ccc(/C=N/n2c(=O)c3c(ncn3/N=C/c3ccc(OC)cc3)n(C)c2=O)cc1 | 11 | . | 0
COc1ccc(C(=O)CC2(O)C(=O)N(Cc3ccc(C)cc3)c3ccc(Cl)cc32)cc1[N+](=O)[O-] (configuration not stated) | 124* | . | -13
Cc1ccc(S(=O)(=O)N(C)C[C@H]2Oc3c(NC(=O)Nc4ccc(F)cc4)cccc3C(=O)N([C@@H](C)CO)C[C@@H]2C)cc1 | 35 | 6 | 2
C[C@H]1CN([C@@H](C)CO)C(=O)c2cc(NC(=O)Nc3ccc(C(F)(F)F)cc3)ccc2O[C@H]1CN(C)C(=O)NC1CCCCC1 | 103* | -15 | -3
O=C(CS(=O)c1ccc(C(F)(F)F)cc1[N+](=O)[O-])Oc1ccc(Cl)cc1 (configuration not stated) | 110* | . | -12
O=C(CSc1nc(-c2ccccc2)c(-c2ccccc2)[nH]1)Nc1ccccc1F | 44 | . | -5
C[C@@H]1CCCCO[C@H](CN(C)Cc2ccc(Cl)c(Cl)c2)[C@@H](C)CN([C@H](C)CO)C(=O)c2cc(NC(=O)Cc3ccccc3)ccc2O1 | 44 | 4 | -5
CC[C@H](CO)Nc1nc(NCc2ccccc2)c2ncn(C(C)C)c2n1 | ? | 52 | 4
C[C@H](CO)N1C[C@H](C)[C@H](CN(C)Cc2ccccc2)Oc2c(NC(=O)c3nc4ccccc4s3)cccc2C1=O | 45 | 15 | -4
Cc1c(Cl)cccc1NC(=O)c1ccccc1OCC(=O)Nc1ccc2c3c(cccc13)CC2 | 27 | . | -1
O=C(CCC1COc2ccccc2O1)Nc1ncc(C(F)(F)F)cc1Cl (configuration not stated) | 23 | . | .
COc1ccccc1NC(=O)C1c2ccccc2Oc2ccccc21 | ? | . | 0
c1ccc(Cn2c3ccccc3n3c(SCc4nc5ccccc5[nH]4)nnc23)cc1 | 7 | . | .
Cc1cc(C(=O)Nc2cccc3c2O[C@H](CN(C)Cc2ccc(C(=O)Nc4ccccc4N)cc2)[C@H](C)CN([C@H](C)CO)C3=O)n(C)n1 | 127* | . | -2
c1coc(CCC2NCCn3cccc32)c1 (configuration not stated) | 57 | 3 | -4
CCOc1ccc(NC(=O)Cn2cc(C(=O)OC)c3ccccc32)cc1 | 1 | . | 0
CC(C)OC(=O)c1cc(N)c2c(-c3ccc(F)cc3)c(-c3cccs3)sc2n1 | 43 | -5 | -7
CCN1C2=C(C(=O)CCC2)C(c2cccc(O)c2)C2=C1CCCC2=O | -1 | 1 | 0
COc1ccc(CN(C)C[C@@H]2Oc3c(NC(=O)Nc4ccc(C(F)(F)F)cc4)cccc3C(=O)N([C@H](C)CO)C[C@@H]2C)cc1 | 90* | 23 | -4
O=C(Nc1cccc2ccccc12)C12CC3CC(CC(C3)C1)C2 | 24 | -42 | 0
Cc1coc(C)c1C(=O)CC1(O)C(=O)N(Cc2cccc3ccccc23)c2ccccc21 (configuration not stated) | 40 | . | 1
SMILES | NOMO-1 viab | Hedgehog inh | PD-1 reverse act
COc1c(C)c(O)c(C)c(O)c1C(=O)CCc1ccccc1 | 45 | -23 | -1
C[C@H](CO)N1C[C@H](C)[C@H](CN(C)S(=O)(=O)c2ccc(Cl)cc2)Oc2c(NC(=O)NC3CCCCC3)cccc2C1=O | 120* | 122* | -11
C=C1C(=O)OC2CC1C(OC(C)=O)C/C(C)=C\CC/C(C)=C\CC[C@]2(C)O (some centres not stated) | 111* | 87* | .
N#Cc1ccccc1CSc1nnc(-c2ccccc2)n1-c1ccccc1 | 21 | . | -2
O=C(N1CC(Oc2ccc(Cl)cc2)C1)N1CC(Oc2ccc(Cl)cc2)C1 | 30 | 33 | 4
CC(C)(C)OC(=O)N1C(N)=C(C#N)C2(CCOCC2)c2[nH]c(C(F)(F)F)nc21 | -7 | 11 | 1
Cc1ccc(Cl)cc1NC(=O)C(C)n1nc(C)c([N+](=O)[O-])c1C (configuration not stated) | 3 | . | .
COc1ccc(N2C(=O)Cc3ccc(OC)cc3C2=O)cc1 | 120* | -26 | 4
C[C@H](CO)N1C[C@H](C)[C@@H](CN(C)S(=O)(=O)c2ccc(Cl)cc2)Oc2c(NC(=O)Nc3ccccc3)cccc2C1=O | 53 | -88 | 0
C[C@@H]1CN([C@@H](C)CO)C(=O)c2cccc(NC(=O)c3cnccn3)c2O[C@@H]1CN(C)Cc1ccc(Cl)c(Cl)c1 | 10 | 12 | .
Cc1c(CCC(=O)O)c(=O)oc2cc(OCc3cccc(F)c3)ccc12 | 23 | . | 2
C[C@@H]1CN([C@H](C)CO)C(=O)c2cccc(NC(=O)c3ccc(-c4nccs4)cc3)c2O[C@H]1CN(C)Cc1ccc(C(=O)Nc2ccccc2N)cc1 | 128* | . | -2
CC(=O)c1ccc(NC(=O)CSc2nnc(-c3cccs3)n2-c2ccccc2)cc1 | 46 | . | -4
C[C@H]1CN([C@@H](C)CO)C(=O)Cc2cc(NC(=O)CCCCCC(=O)Nc3ccccc3N)ccc2O[C@H]1CN(C)C | ? | . | 1
COC(=O)c1cc(NC(=O)CSc2nc(C)cc(C)n2)cc(C(=O)OC)c1 | 114* | . | 0
Cc1ccc(S(=O)(=O)N(C)C[C@@H]2Oc3ccc(NC(=O)NC4CCCCC4)cc3CC(=O)N([C@H](C)CO)C[C@@H]2C)cc1 | 124* | -23 | .
CCOC(=O)c1oc2nc(-c3ccco3)cc(-c3ccco3)c2c1N | -15 | . | -1
CSC1=N/C(=C\c2ccccc2C)C(=O)S1 | 56 | -32 | 3
Cc1cc[n+](Cc2ccccn2)c(N)c1 | 9 | -26 | 1
Oc1c(C(Nc2cccnc2)c2ccccc2F)ccc2cccnc12 (configuration not stated) | 116* | . | .
C[C@@H]1CCCCO[C@@H](CN(C)Cc2ccc(C(=O)Nc3ccccc3N)cc2)[C@@H](C)CN([C@H](C)CO)C(=O)c2cc(NS(=O)(=O)c3ccc(Cl)cc3)ccc2O1 | 127* | . | 0
COC(=O)c1cccc(NC(=O)COc2cc(C)ccc2C)c1 | 20 | . | 1
C[C@H]1CN([C@@H](C)CO)C(=O)c2cccc(NC(=O)c3ccc(-c4nccs4)cc3)c2O[C@@H]1CN(C)Cc1ccc(C(=O)Nc2ccccc2N)cc1 | 124* | . | -2
Cc1ccc(S(=O)(=O)Nc2ccc3c(c2)CC(=O)N([C@H](C)CO)C[C@@H](C)[C@H](CN(C)Cc2ccc(Oc4ccccc4)cc2)O3)cc1 | ? | -22 | -4
CC(=O)O[C@@H]1c2c(ccc3ccc(=O)oc23)OC(C)(C)[C@@H]1OC(=O)C=C(C)C | 38 | 19 | 3
O=C(CSc1n[nH]c(-c2ccncc2)n1)Nc1sc2c(c1C(=O)Nc1ccccc1)CCCC2 | 33 | . | .
COc1ccc(NC(=O)c2ccc(N(C)S(=O)(=O)c3ccc(OC)c(OC)c3)cc2)cc1OC | 3 | . | 0
COc1ccccc1CCNC(=O)c1cc(-c2ccncc2)nc2c(C)c(Cl)ccc12 | 47 | . | .
